Test results reported in PubChem BioAssay AID1159580 (chemical genetic matrix, 2015).
About 2,000 (36%) of roughly 5,500 compounds were called active. Not shown: some 18% with an inconclusive outcome. No stated cut-off is given here; in the data, active means normalized growth mostly below about 0.91 (no sharp cut-off); inconclusive means no clear call, values can overlap the other calls; inactive means mostly above about 0.92. This is one part of the list.

Assay: chemical genetic growth profiling, strain panel (AID 1159580);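 further: tested at 20 µM; growth read once vehicle control cultures reached saturation at 30 °C; 1 = growth at the plate median or of vehicle wells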
Conditions: growth OD

Measured: normalized growth

CC(=O)CC1CCCCN1 (configuration not stated)
inactive: S. cerevisiae deletion strains, locus YJR075W, strain HOC1, stronger effect = lower value 1.01 | S. cerevisiae deletion strains, locus YKL009W, strain mrt4, stronger effect = lower value 0.996 | S. cerevisiae deletion strains, locus YKL068W, stronger effect = lower value 1 | S. cerevisiae deletion strains, locus YKL085W, strain MDH1 (second series), stronger effect = lower value 0.983 | S. cerevisiae deletion strains, locus YKL085W, strain MDH1, stronger effect = lower value 0.983 | S. cerevisiae deletion strains, locus YKL160W, strain elf1, stronger effect = lower value 1.02 | S. cerevisiae deletion strains, locus YKL190W, strain CNB1, stronger effect = lower value 1.02 | S. cerevisiae deletion strains, locus YKR001C, strain vps1, stronger effect = lower value 0.994 | S. cerevisiae deletion strains, locus YKR026C, strain gcn3, stronger effect = lower value 1.02 | S. cerevisiae deletion strains, locus YKR091W, strain srl3, stronger effect = lower value 1.02 | S. cerevisiae deletion strains, locus YLL001W, strain dnm1, stronger effect = lower value 1.02 | S. cerevisiae deletion strains, locus YLL026W, stronger effect = lower value 1.02 | S. cerevisiae deletion strains, locus YLL041C, strain sdh2, stronger effect = lower value 1.01 | S. cerevisiae deletion strains, locus YLR027C, strain aat2, stronger effect = lower value 1.03 | S. cerevisiae deletion strains, locus YLR039C, strain RIC1, stronger effect = lower value 1.06 | S. cerevisiae deletion strains, locus YLR058C, strain SHM2, stronger effect = lower value 1.02 | S. cerevisiae deletion strains, locus YLR102C, strain apc9, stronger effect = lower value 0.996 | S. cerevisiae deletion strains, locus YLR113W, strain HOG1, stronger effect = lower value 0.981 | S. cerevisiae deletion strains, locus YLR221C, strain rsa3, stronger effect = lower value 1.03 | S. cerevisiae deletion strains, locus YLR258W, strain gsy2, stronger effect = lower value 1.02 | S. cerevisiae deletion strains, locus YLR262C, strain YPT6 (second series), stronger effect = lower value 1.03 | S. cerevisiae deletion strains, locus YLR262C, strain YPT6, stronger effect = lower value 1.1 | S. cerevisiae deletion strains, locus YLR268W, strain sec22, stronger effect = lower value 0.993 | S. cerevisiae deletion strains, locus YLR320W, strain mms22, stronger effect = lower value 1.04 | S. cerevisiae deletion strains, locus YLR330W, strain CHS5, stronger effect = lower value 1.01 | S. cerevisiae deletion strains, locus YLR342W, strain FKS1 (second series), stronger effect = lower value 0.993 | S. cerevisiae deletion strains, locus YLR342W, strain FKS1, stronger effect = lower value 1.02 | S. cerevisiae deletion strains, locus YLR357W, strain rsc2, stronger effect = lower value 0.995 | S. cerevisiae deletion strains, locus YLR370C, strain arc18, stronger effect = lower value 1.02 | S. cerevisiae deletion strains, locus YLR371W, strain rom2, stronger effect = lower value 0.994 | S. cerevisiae deletion strains, locus YLR384C, strain iki3, stronger effect = lower value 1.01 | S. cerevisiae deletion strains, locus YLR418C, strain cdc73, stronger effect = lower value 1 | S. cerevisiae deletion strains, locus YML016C, strain PPZ1, stronger effect = lower value 1.02 | S. cerevisiae deletion strains, locus YML032C, strain rad52, stronger effect = lower value 0.982 | S. cerevisiae deletion strains, locus YML120C, strain ndi1, stronger effect = lower value 1.02 | S. cerevisiae deletion strains, locus YML124C, strain tub3, stronger effect = lower value 0.995 | S. cerevisiae deletion strains, locus YMR058W, strain fet3, stronger effect = lower value 1.02 | S. cerevisiae deletion strains, locus YMR078C, strain ctf18, stronger effect = lower value 0.99 | S. cerevisiae deletion strains, locus YMR125W, strain sto1, stronger effect = lower value 1 | S. cerevisiae deletion strains, locus YMR129W, stronger effect = lower value 1.01 | S. cerevisiae deletion strains, locus YMR205C, strain PFK2, stronger effect = lower value 1.04 | S. cerevisiae deletion strains, locus YMR223W, strain ubp8, stronger effect = lower value 0.997 | S. cerevisiae deletion strains, locus YMR231W, strain pep5, stronger effect = lower value 1.01 | S. cerevisiae deletion strains, locus YMR263W, strain SAP30, stronger effect = lower value 1.02 | S. cerevisiae deletion strains, locus YMR307W, strain GAS1, stronger effect = lower value 1.08 | S. cerevisiae deletion strains, locus YNL067W, strain RPL9B, stronger effect = lower value 1.02 | S. cerevisiae deletion strains, locus YNL071W, strain lat1, stronger effect = lower value 1.02 | S. cerevisiae deletion strains, locus YNL128W, strain TEP1, stronger effect = lower value 1.01 | S. cerevisiae deletion strains, locus YNL153C, strain GIM3, stronger effect = lower value 1.02 | S. cerevisiae deletion strains, locus YNL183C, strain NPR1, stronger effect = lower value 0.954 | S. cerevisiae deletion strains, locus YNL209W, strain ssb2, stronger effect = lower value 1.02 | S. cerevisiae deletion strains, locus YNL233W, strain BNI4, stronger effect = lower value 1.02 | S. cerevisiae deletion strains, locus YNL248C, strain rpa49, stronger effect = lower value 1.01 | S. cerevisiae deletion strains, locus YNL250W, strain rad50, stronger effect = lower value 0.993 | S. cerevisiae deletion strains, locus YNL271C, strain bni1, stronger effect = lower value 0.993 | S. cerevisiae deletion strains, locus YNL298W, strain CLA4, stronger effect = lower value 0.988 | S. cerevisiae deletion strains, locus YNL307C, strain MCK1, stronger effect = lower value 0.995 | S. cerevisiae deletion strains, locus YNL322C, strain KRE1 (second series), stronger effect = lower value 1.01 | S. cerevisiae deletion strains, locus YNL322C, strain KRE1, stronger effect = lower value 1.01 | S. cerevisiae deletion strains, locus YNR049C, strain mso1, stronger effect = lower value 1.02 | S. cerevisiae deletion strains, locus YNR052C, strain pop2, stronger effect = lower value 0.98 | S. cerevisiae deletion strains, locus YOL006C, strain TOP1, stronger effect = lower value 1.04 | S. cerevisiae deletion strains, locus YOL012C, strain htz1 0.894 | S. cerevisiae deletion strains, locus YOL147C, strain pex11, stronger effect = lower value 0.993 | S. cerevisiae deletion strains, locus YOR001W, strain rrp6, stronger effect = lower value 1 | S. cerevisiae deletion strains, locus YOR061W, strain CKA2, stronger effect = lower value 1.01 | S. cerevisiae deletion strains, locus YOR069W, strain VPS5, stronger effect = lower value 0.999 | S. cerevisiae deletion strains, locus YOR070C, strain gyp1, stronger effect = lower value 1.03 | S. cerevisiae deletion strains, locus YOR080W, strain dia2, stronger effect = lower value 1.02 | S. cerevisiae deletion strains, locus YOR083W, strain WHI5, stronger effect = lower value 1.03 | S. cerevisiae deletion strains, locus YOR106W, strain vam3, stronger effect = lower value 1.01 | S. cerevisiae deletion strains, locus YOR136W, strain idh2, stronger effect = lower value 0.977 | S. cerevisiae deletion strains, locus YOR144C, strain elg1, stronger effect = lower value 1 | S. cerevisiae deletion strains, locus YOR184W, strain ser1, stronger effect = lower value 0.974 | S. cerevisiae deletion strains, locus YOR231W, strain MKK1, stronger effect = lower value 0.983 | S. cerevisiae deletion strains, locus YOR265W, strain rbl2, stronger effect = lower value 1.01 | S. cerevisiae deletion strains, locus YOR270C, strain vph1, stronger effect = lower value 1.05 | S. cerevisiae deletion strains, locus YOR290C, strain snf2, stronger effect = lower value 1 | S. cerevisiae deletion strains, locus YOR316C, strain cot1, stronger effect = lower value 0.991 | S. cerevisiae deletion strains, locus YPL051W, strain arl3, stronger effect = lower value 1.03 | S. cerevisiae deletion strains, locus YPL055C, strain LGE1, stronger effect = lower value 1.04 | S. cerevisiae deletion strains, locus YPL078C, strain atp4, stronger effect = lower value 1.02 | S. cerevisiae deletion strains, locus YPL106C, strain sse1, stronger effect = lower value 1 | S. cerevisiae deletion strains, locus YPL240C, strain hsp82, stronger effect = lower value 1.01 | S. cerevisiae deletion strains, locus YPL241C, strain CIN2, stronger effect = lower value 0.995 | S. cerevisiae deletion strains, locus YPL256C, strain CLN2, stronger effect = lower value 0.967 | S. cerevisiae deletion strains, locus YPR119W, strain clb2, stronger effect = lower value 0.993 | S. cerevisiae deletion strains, locus YPR141C, strain kar3, stronger effect = lower value 0.99 | S. cerevisiae deletion strains, locus YPR163C, strain tif3, stronger effect = lower value 0.993 | S. cerevisiae deletion strains, locus YPR167C, strain met16, stronger effect = lower value 0.987 | S. cerevisiae deletion strains, strain wtn01, stronger effect = lower value 1 | S. cerevisiae strains, strain wild type, stronger effect = lower value 1.02
